{"source": "paper PMC7862700", "about": "“An all-to-all approach to the identification of sequence-specific readers for epigenetic DNA modifications on cytosine”", "assay_in_all_cases": "DAPPL (digital affinity profiling via proximity ligation, sequencing); 10 mM Tris-HCl pH 7.5, 50 mM NaCl, 1 mM DTT, 4% glycerol, room temperature, 30 min; GST-TFs on glutathione beads, 16-mer random dsDNA library, 0.1% formaldehyde crosslink after washing; high values mean tight binding", "details_in_all_cases": "protein: recombinant; tags: N-terminal GST; dsDNA, one strand shown", "key": {"ERG": {"molecular_target": "T1, ERG (Homo sapiens, UniProt P11308 1-479)", "T1 sequence": "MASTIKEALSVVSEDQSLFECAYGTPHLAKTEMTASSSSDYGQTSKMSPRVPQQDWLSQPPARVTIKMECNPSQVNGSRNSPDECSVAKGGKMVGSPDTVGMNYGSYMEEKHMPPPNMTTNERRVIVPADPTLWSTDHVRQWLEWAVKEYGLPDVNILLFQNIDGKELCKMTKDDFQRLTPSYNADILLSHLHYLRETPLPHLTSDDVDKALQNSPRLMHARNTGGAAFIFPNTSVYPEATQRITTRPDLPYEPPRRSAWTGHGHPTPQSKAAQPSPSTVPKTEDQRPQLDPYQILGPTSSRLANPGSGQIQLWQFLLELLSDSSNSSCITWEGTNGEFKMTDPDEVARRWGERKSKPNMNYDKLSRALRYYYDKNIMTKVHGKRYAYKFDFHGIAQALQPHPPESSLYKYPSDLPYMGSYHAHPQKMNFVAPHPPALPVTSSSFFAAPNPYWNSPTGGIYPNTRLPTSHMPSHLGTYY", "summary_of_the_method": "(§1)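 After expression in yeast as GST fusions, human transcription factors were bound to glutathione beads, DNA-barcoded and mixed with a tag-only sample. The pools were incubated with 200 nmole of a 16-mer random double-stranded DNA library in Tris/NaCl/DTT/glycerol buffer (30 min, room temperature), washed and crosslinked with 0.1% formaldehyde. Proximity ligation with BsaI/T4 ligase ran for 1 h at 37 °C, before PCR amplification and sequencing on an Illumina NextSeq500. Binding signal is a hexamer's read frequency for a factor divided by its frequency for the tag-only sample.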"}, "ELF1": {"molecular_target": "ELF1 (Homo sapiens, UniProt P32519 1-619)", "sequence (P32519 whole entry)": "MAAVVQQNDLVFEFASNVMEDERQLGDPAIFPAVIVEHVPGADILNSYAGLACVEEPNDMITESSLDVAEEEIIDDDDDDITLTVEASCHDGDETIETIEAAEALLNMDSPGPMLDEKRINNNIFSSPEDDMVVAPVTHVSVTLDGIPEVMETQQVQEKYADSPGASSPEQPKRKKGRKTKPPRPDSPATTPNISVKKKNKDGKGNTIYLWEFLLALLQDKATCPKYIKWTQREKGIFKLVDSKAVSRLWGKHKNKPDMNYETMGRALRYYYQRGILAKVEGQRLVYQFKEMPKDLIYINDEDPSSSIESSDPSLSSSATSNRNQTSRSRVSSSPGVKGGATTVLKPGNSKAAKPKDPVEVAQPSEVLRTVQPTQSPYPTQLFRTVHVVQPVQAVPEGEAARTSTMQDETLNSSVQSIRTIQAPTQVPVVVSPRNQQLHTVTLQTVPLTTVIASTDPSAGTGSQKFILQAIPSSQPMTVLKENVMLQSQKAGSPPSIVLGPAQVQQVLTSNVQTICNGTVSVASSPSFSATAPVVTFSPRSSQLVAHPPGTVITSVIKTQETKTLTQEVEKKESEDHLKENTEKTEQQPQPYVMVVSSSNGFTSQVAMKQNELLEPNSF", "summary_of_the_method": "as §1"}, "ETV5": {"molecular_target": "ETV5 (Homo sapiens, UniProt P41161 1-510)", "sequence (P41161 whole entry)": "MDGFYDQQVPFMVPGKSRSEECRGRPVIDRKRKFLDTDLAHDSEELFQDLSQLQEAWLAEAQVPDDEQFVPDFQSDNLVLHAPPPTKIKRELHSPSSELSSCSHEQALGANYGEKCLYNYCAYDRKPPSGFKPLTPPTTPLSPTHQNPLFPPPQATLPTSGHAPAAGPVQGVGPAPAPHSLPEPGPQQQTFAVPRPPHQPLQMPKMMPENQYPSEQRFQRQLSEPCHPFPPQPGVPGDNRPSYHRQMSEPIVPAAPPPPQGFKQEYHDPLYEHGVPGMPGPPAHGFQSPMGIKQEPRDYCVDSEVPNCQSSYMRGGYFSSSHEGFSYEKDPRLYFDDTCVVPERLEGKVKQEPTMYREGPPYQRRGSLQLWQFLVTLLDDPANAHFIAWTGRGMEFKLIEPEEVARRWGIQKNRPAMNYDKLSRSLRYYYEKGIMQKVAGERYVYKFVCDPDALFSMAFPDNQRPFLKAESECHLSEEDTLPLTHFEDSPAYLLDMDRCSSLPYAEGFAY", "summary_of_the_method": "as §1"}, "SPIC": {"molecular_target": "T2, SPIC (Homo sapiens, UniProt Q8N5J4 1-248)", "T2 sequence": "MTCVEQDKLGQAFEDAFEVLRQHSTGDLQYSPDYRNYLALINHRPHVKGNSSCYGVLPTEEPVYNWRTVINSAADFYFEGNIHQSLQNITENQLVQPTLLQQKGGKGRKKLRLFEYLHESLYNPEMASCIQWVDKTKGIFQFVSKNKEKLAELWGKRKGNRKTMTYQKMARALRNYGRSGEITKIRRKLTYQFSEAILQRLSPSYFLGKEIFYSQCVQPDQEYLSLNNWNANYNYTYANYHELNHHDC", "summary_of_the_method": "as §1"}, "ELF4": {"molecular_target": "ELF4 (Homo sapiens, UniProt Q99607 1-663)", "sequence (Q99607 whole entry)": "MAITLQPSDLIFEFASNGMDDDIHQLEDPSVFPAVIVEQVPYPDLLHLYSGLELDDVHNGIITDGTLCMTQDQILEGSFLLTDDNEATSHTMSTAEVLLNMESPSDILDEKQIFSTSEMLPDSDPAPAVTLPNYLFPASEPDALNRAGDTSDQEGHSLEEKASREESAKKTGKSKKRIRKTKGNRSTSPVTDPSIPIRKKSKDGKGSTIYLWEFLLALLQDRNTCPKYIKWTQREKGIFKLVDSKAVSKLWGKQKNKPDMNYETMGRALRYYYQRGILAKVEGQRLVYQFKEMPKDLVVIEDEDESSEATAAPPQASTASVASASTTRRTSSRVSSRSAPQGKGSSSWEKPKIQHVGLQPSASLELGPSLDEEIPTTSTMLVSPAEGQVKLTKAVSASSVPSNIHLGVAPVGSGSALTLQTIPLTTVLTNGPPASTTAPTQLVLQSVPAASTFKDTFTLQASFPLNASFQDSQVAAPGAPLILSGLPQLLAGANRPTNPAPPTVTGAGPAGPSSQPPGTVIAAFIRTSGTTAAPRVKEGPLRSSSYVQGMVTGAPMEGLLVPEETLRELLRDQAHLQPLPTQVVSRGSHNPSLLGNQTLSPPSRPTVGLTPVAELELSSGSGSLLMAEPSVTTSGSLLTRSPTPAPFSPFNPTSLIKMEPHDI", "summary_of_the_method": "as §1"}, "ELF3": {"molecular_target": "T3, ELF3 (Homo sapiens, UniProt P78545 1-371)", "T3 sequence": "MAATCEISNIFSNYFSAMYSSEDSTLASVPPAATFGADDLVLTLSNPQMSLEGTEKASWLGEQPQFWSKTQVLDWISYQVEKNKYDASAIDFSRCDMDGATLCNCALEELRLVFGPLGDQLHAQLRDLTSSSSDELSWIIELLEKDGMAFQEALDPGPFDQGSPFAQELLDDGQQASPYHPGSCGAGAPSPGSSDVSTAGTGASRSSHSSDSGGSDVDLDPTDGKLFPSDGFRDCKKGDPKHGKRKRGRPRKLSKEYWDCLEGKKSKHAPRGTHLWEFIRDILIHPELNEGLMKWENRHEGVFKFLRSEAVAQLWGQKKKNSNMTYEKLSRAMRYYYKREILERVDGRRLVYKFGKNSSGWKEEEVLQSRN", "summary_of_the_method": "as §1"}, "ETV3L": {"molecular_target": "T4, ETV3L (Homo sapiens, UniProt Q6ZN32 1-361)", "T4 sequence": "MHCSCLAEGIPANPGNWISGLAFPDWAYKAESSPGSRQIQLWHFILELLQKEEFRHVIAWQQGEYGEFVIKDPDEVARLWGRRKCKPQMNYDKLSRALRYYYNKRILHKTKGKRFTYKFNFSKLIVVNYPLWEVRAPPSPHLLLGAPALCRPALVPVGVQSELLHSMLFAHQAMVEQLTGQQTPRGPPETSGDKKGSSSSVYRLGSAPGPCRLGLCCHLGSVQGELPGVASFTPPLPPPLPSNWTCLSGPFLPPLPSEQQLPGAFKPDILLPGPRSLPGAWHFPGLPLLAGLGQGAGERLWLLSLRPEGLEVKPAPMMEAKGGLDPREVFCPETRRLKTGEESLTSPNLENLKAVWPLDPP", "summary_of_the_method": "as §1"}, "ETV7": {"molecular_target": "T5, ETV7 (Homo sapiens, UniProt Q9Y603 1-341)", "T5 sequence": "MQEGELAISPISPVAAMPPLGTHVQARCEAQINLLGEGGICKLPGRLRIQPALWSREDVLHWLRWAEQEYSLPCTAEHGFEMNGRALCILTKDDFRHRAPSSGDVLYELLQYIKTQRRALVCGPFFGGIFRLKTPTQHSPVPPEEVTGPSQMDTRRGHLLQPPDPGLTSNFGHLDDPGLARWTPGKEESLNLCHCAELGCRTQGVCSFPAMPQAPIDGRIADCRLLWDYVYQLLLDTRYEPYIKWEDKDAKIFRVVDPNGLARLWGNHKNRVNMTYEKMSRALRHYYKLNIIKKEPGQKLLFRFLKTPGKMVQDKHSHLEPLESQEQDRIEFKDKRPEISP", "summary_of_the_method": "as §1"}, "ETV6": {"molecular_target": "ETV6 (Homo sapiens, UniProt P41212 1-452)", "sequence (P41212 whole entry)": "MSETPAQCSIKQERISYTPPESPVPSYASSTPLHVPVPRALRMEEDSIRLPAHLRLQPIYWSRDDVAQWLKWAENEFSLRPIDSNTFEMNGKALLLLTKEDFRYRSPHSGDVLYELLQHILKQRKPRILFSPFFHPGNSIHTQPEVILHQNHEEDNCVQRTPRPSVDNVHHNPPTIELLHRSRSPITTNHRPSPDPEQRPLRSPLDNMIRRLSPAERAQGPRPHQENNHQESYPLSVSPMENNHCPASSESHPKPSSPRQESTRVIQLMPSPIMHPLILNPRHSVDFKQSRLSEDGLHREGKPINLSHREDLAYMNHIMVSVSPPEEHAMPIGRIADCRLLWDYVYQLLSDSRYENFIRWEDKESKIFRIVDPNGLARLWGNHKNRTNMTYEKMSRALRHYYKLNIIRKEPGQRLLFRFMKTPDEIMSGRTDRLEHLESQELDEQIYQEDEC", "summary_of_the_method": "as §1"}, "EHF": {"molecular_target": "T6, EHF (Homo sapiens, UniProt Q9NZC4 1-300)", "T6 sequence": "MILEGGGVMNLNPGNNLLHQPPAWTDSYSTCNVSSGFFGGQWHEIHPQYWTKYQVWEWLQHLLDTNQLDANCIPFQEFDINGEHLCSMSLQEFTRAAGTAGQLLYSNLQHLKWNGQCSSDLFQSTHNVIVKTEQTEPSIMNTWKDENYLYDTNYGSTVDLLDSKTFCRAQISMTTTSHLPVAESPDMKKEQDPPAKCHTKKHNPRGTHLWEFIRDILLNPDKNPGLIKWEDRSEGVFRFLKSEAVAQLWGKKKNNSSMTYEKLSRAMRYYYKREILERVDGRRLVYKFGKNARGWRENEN", "summary_of_the_method": "as §1"}, "SPIB": {"molecular_target": "SPIB (Homo sapiens, UniProt Q01892 1-262)", "sequence (Q01892 whole entry)": "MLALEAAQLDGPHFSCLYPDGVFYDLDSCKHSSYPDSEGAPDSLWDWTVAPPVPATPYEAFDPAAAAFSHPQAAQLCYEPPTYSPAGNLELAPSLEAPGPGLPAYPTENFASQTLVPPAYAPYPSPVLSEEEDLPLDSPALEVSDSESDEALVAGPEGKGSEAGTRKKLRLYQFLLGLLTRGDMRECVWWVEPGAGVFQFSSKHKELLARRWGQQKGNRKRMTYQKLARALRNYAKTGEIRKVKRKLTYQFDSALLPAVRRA", "summary_of_the_method": "as §1"}, "ETV1": {"molecular_target": "ETV1 (Homo sapiens, UniProt P50549 1-477)", "sequence (P50549 whole entry)": "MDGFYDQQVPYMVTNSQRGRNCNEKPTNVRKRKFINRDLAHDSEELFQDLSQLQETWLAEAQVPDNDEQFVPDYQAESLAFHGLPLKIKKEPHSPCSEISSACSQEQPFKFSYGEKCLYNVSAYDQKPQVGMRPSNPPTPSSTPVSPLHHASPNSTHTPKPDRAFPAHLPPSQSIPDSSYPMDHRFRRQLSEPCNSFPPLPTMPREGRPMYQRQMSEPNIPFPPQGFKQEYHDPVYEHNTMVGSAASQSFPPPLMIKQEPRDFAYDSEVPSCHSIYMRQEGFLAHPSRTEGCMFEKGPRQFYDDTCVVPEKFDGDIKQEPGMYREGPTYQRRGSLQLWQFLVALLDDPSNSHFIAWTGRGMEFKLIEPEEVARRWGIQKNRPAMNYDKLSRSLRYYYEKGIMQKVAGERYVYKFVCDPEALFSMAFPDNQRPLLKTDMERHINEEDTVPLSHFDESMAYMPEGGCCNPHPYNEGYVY", "summary_of_the_method": "as §1"}}}
{"sequence": "ACTCAG", "values": [{"measurement": "binding signal", "setting": "ERG", "result": "1.06 fold enrichment (6-mer frequency, TF over GST control)"}, {"measurement": "binding signal", "setting": "ELF1", "result": "1.07 fold enrichment (6-mer frequency, TF over GST control)"}, {"measurement": "binding signal", "setting": "ETV5", "result": "1.03 fold enrichment (6-mer frequency, TF over GST control)"}, {"measurement": "binding signal", "setting": "SPIC", "result": "1.11 fold enrichment (6-mer frequency, TF over GST control)"}, {"measurement": "binding signal", "setting": "ELF4", "result": "1.08 fold enrichment (6-mer frequency, TF over GST control)"}, {"measurement": "binding signal", "setting": "ELF3", "result": "1.02 fold enrichment (6-mer frequency, TF over GST control)"}, {"measurement": "binding signal", "setting": "ETV3L", "result": "1.01 fold enrichment (6-mer frequency, TF over GST control)"}, {"measurement": "binding signal", "setting": "ETV7", "result": "1.05 fold enrichment (6-mer frequency, TF over GST control)"}, {"measurement": "binding signal", "setting": "ETV6", "result": "1.05 fold enrichment (6-mer frequency, TF over GST control)"}]}
{"sequence": "TGGAAC", "values": [{"measurement": "binding signal", "setting": "ERG", "result": "1.02 fold enrichment (6-mer frequency, TF over GST control)"}, {"measurement": "binding signal", "setting": "ELF1", "result": "1 fold enrichment (6-mer frequency, TF over GST control)"}, {"measurement": "binding signal", "setting": "EHF", "result": "1.04 fold enrichment (6-mer frequency, TF over GST control)"}, {"measurement": "binding signal", "setting": "SPIB", "result": "1.04 fold enrichment (6-mer frequency, TF over GST control)"}, {"measurement": "binding signal", "setting": "ETV5", "result": "1.05 fold enrichment (6-mer frequency, TF over GST control)"}, {"measurement": "binding signal", "setting": "ELF3", "result": "1.05 fold enrichment (6-mer frequency, TF over GST control)"}, {"measurement": "binding signal", "setting": "ETV1", "result": "1.04 fold enrichment (6-mer frequency, TF over GST control)"}]}
